# Experimental data taken from PubChem BioAssay (EPA / NIEHS).
# Inconclusive results are not listed. More than one record can exist for a structure, and the calls need not agree. The source made the active and inactive calls. The calls were made as follows, unless noted: active = hit-call score of the fitted dose curve at least 0.9, where 1 is the maximum; inactive = score below 0.9.
# Tests used:
# [1] = ATG_NFI_CIS: Attagene CIS-FACTORIAL HepG2 Assay for human Nuclear Factor I (NFI) (AID 2282989); conditions: HepG2 cis-regulatory reporter, NFI response element transcription; actives raise or lower the signal
# Outline: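 Endogenous TF activity in HepG2 cells transiently transfected with cis-element-driven multiplexed reporter units, read 24 h after dosing. Reporter mRNA quantified by RT-PCR, 6-FAM labelling, HpaI digestion and capillary electrophoresis; bidirectional fit versus DMSO.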
# [2] = target: Myc proto-oncogene protein (Homo sapiens) (UniProt P01106); test: ATG_Myc_CIS: Attagene CIS-FACTORIAL HepG2 Assay for human Myelocytomatosis (Myc) Proto-Oncogene Transcription Factor (AID 2282990); conditions: HepG2, Attagene cis-reporter transcription factor activity; actives raise or lower the signal
# Outline: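 After 24 h chemical treatment of HepG2 cells carrying multiplexed cis-regulated reporter constructs, reporter transcripts quantified by RT-PCR and capillary electrophoresis of fluorescent fragments. Gain or loss fitted against DMSO baseline.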
# [3] = ATG_NF_kB_CIS: Attagene CIS-FACTORIAL HepG2 Assay for human Nuclear Factor Kappa B (NF-kB) (AID 2282991); conditions: HepG2 Attagene cis-factorial NF-kB reporter mRNA; actives raise or lower the signal
# Outline: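 HepG2 cells transfected with cis-promoter-driven reporter units, so endogenous transcription factor activity is measured. Reporter mRNA quantified 24 h after dosing by RT-PCR and capillary electrophoresis, with bidirectional fitting against DMSO.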
# [4] = ATG_NRF2_ARE_CIS: Attagene CIS-FACTORIAL HepG2 Assay for human Nuclear Factor Erythroid 2 Related Factor 2 (NFR2) response to Antioxidant Response Elements (ARE) (AID 2282992); conditions: HepG2 Attagene ARE/NRF2 reporter, transcription factor activity; actives raise or lower the signal;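 as to AC50: reporter mRNA level measured by RT-PCR and capillary electrophoresis fluorescence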
# Outline: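 Fluorescence intensity of reporter-specific cDNA fragments, separated by capillary electrophoresis, reflects mRNA induction in transfected HepG2 cells at 24 h. Activity is fitted bidirectionally, DMSO serving as baseline.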
# [5] = ATG_Oct_MLP_CIS: Attagene CIS-FACTORIAL HepG2 Assay for human Octamer-Binding Transcription Factor (Oct) (AID 2282993); conditions: HepG2 Attagene cis-factorial Oct reporter, mRNA; actives raise or lower the signal
# Outline: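 HepG2 cells transiently transfected with cis-element-driven reporter transcription units (endogenous TF activity); 24 h compound exposure. Reporter mRNA quantified by RT-PCR, 6-FAM labelling, HpaI digestion and capillary electrophoresis; bidirectional fit versus DMSO baseline.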
# [6] = target: Cellular tumor antigen p53 (Homo sapiens) (UniProt P04637); test: ATG_p53_CIS: Attagene CIS-FACTORIAL HepG2 Assay for human p53 Transcription Factor (AID 2282994); conditions: HepG2 p53 cis-element reporter, Attagene mRNA; actives raise or lower the signal
# Outline: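 Transiently transfected HepG2 (multiple cis reporter transcription units); exposure 24 h; reporter RNA via RT-PCR, 6-FAM extension, 2 h HpaI digest at 37 C, CE detection; DMSO baseline.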
# [7] = BSK_3C_TissueFactor: BioMAP Diversity Plus: 3C Assay for Tissue Factor Biomarker Activity (AID 2282997); conditions: BioMAP 3C HUVEC, tissue factor biomarker readout; actives raise or lower the signal
# Outline: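 In this endothelial system, HUVEC are treated for 24 h and Tissue Factor is assessed by ELISA, normalised to DMSO.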
# [8] = BSK_3C_VCAM1: BioMAP Diversity Plus: 3C Assay for Vascular cell adhesion molecule 1 (VCAM1) Biomarker Activity (AID 2282999); conditions: BioMAP 3C HUVEC, VCAM1 ELISA, cytokine-stimulated; actives raise or lower the signal
# Outline: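 Activity fitted in both directions relative to DMSO, with ELISA measurement of the surface marker on primary HUVEC (3C) at 24 h post-treatment; parallel SRB staining (0.1% SRB, TCA-fixed, 560 nm) flagged overt cytotoxicity.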
# [9] = BSK_4H_Eotaxin3: BioMAP Diversity Plus: 4H Assay for Eotaxin 3 Biomarker Activity (AID 2283000); conditions: primary human endothelial cells (HUVEC); actives raise or lower the signal;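 as to outcome: CCL26 protein level quantified by ELISA in parallel with SRB cytotoxicity check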
# Outline: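 ELISA quantitation of CCL26 (Eotaxin-3) protein from chemically dosed human vascular endothelial cells at 24 h; increases and decreases both scored relative to DMSO-treated baseline.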
# [10] = target: human Peroxisome Proliferator-activated Receptor alpha (PPARa), PPARA (gene 5465) (UniProt Q07869); test: ATG_PPARa_TRANS: Attagene TRANS-FACTORIAL HepG2 Assay for human Peroxisome Proliferator-activated Receptor alpha (PPARa) (AID 2283001; active = hit-call score of the fitted dose curve at least 0.9, where 1 is the maximum)
# Outline: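 Transfected HepG2 cells treated with test chemical for 24 h. RNA isolated, reverse-transcribed with oligo(dT), PCR-amplified, FAM-labelled and HpaI-digested. Fragments sized by capillary electrophoresis; gain-of-signal fit relative to DMSO.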
# [11] = read-out: Intercellular Adhesion Molecule 1 (ICAM1), ICAM1 (gene 3383); test: BSK_3C_ICAM1: BioMAP Diversity Plus: 3C Assay for Intercellular Adhesion Molecule 1 (ICAM1) Biomarker Activity (AID 2283003); conditions: primary human endothelial cells (HUVEC); actives raise or lower the signal
# Outline: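 ELISA read-out of ICAM-1; HUVEC (primary human), 3C system, 24 h post-dosing; bidirectional fit vs DMSO baseline.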
# [12] = target: human Retinoic Acid Receptor beta (RARb), RARB (gene 5915) (UniProt P10826); test: ATG_RARb_TRANS: Attagene TRANS-FACTORIAL HepG2 Assay for human Retinoic Acid Receptor beta (AID 2283004; active = hit-call score of the fitted dose curve at least 0.9, where 1 is the maximum)
# Outline: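 Fluorescent capillary-electrophoresis detection of GAL4-UAS reporter mRNA defines the endpoint, with induction over DMSO-treated wells scored as activity. Transiently transfected human hepatoma HepG2 cells expressing exogenous NR–Gal4 proteins are exposed to test chemicals for 24 h.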
# [13] = target: Retinoic acid receptor alpha (Homo sapiens) (UniProt P10276); test: ATG_RARa_TRANS: Attagene TRANS-FACTORIAL HepG2 Assay for human Retinoic Acid Receptor alpha (RARa) (AID 2283005; active = hit-call score of the fitted dose curve at least 0.9, where 1 is the maximum)
# Outline: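 Reporter transcripts, measured by RT-PCR with fluorescent labeling and capillary electrophoresis after 24 h dosing, reflect activity of an exogenous human RARa–GAL4 fusion in transiently transfected HepG2. Fitted for increase relative to DMSO.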
# [14] = BSK_3C_Proliferation: Cell Proliferation Assessment in the BioMAP Diversity Plus: 3C Assay (AID 2283006); conditions: primary human endothelial cells (HUVEC);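 as to AC50: potency may reflect either rise or fall in cell number versus DMSO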
# Outline: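 HUVEC, sub-confluent; 48 h chemical exposure; 10% TCA fix, 0.1% SRB stain, A560 total protein. Gain or loss of signal fitted both directions vs DMSO control.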
# [15] = target: Peroxisome proliferator-activated receptor gamma (Homo sapiens) (UniProt P37231); test: ATG_PPARg_TRANS: Attagene TRANS-FACTORIAL HepG2 Assay for human Peroxisome Proliferator-activated Receptor-gamma (PPARg) (AID 2283007; active = hit-call score of the fitted dose curve at least 0.9, where 1 is the maximum)
# Outline: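 HepG2 cells are transiently transfected with GAL4-UAS reporter units driven by chimeric NR-Gal4 fusions and dosed for 24 h. Reporter mRNA is quantified by RT-PCR, 6-FAM labelling, HpaI digestion and capillary electrophoresis. Induction is scored against DMSO.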
# [16] = target: Nuclear receptor subfamily 1 group I member 2 (Homo sapiens) (UniProt O75469); test: ATG_PXR_TRANS: Attagene TRANS-FACTORIAL HepG2 Assay for human Pregnane X Receptor (PXR) (AID 2283008; active = hit-call score of the fitted dose curve at least 0.9, where 1 is the maximum)
# Outline: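 Transient HepG2 transfectants carrying multiplexed reporter transcription units; PXR activity read through a Gal4 chimera. 24 h exposure. RT-PCR/CE fluorescence; upward curve fit referenced to DMSO.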
# [17] = target: human Retinoic Acid Receptor gamma (RARg), RARG (gene 5916) (UniProt P13631); test: ATG_RARg_TRANS: Attagene TRANS-FACTORIAL HepG2 Assay for human Retinoic Acid Receptor gamma (RARg) (AID 2283009; active = hit-call score of the fitted dose curve at least 0.9, where 1 is the maximum)
# Outline: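 Readout: reporter transcript levels via RT-PCR, 6-FAM primer-extension labelling, HpaI digestion and capillary electrophoresis. Cells: HepG2 carrying transfected RARg-GAL4 chimera plus UAS reporter set. Dosing 24 h; DMSO negative control.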
# [18] = BSK_3C_uPAR: BioMAP Diversity Plus: 3C Assay for Urokinase-type plasminogen activator receptor (uPAR) Biomarker Activity (AID 2282998); conditions: BioMAP 3C HUVEC, uPAR biomarker ELISA; actives raise or lower the signal
# Outline: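 Primary human umbilical vein endothelial cells, 3C system; surface uPAR measured by ELISA 24 h after dosing. Cytotoxicity via SRB total protein in parallel cultures; bidirectional fit against DMSO.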
# [19] = target: human Peroxisome Proliferator-activated Receptor delta (PPARd), PPARD (gene 5467) (UniProt Q03181); test: ATG_PPARd_TRANS: Attagene TRANS-FACTORIAL HepG2 Assay for human Peroxisome Proliferator-activated Receptor delta (PPARd) (AID 2283002; active = hit-call score of the fitted dose curve at least 0.9, where 1 is the maximum)
# Outline: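 Read-out is induced reporter mRNA, quantified by RT-PCR with fluorescent labelling and capillary electrophoresis after 24 h dosing. Cells are HepG2 transiently carrying multiple GAL4-UAS reporter units driven by exogenous NR-GAL4 chimeras; DMSO serves as baseline.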
# [20] = target: human RAR-related Orphan Receptor beta (RORb), RORB (gene 6096) (UniProt Q92753); test: ATG_RORb_TRANS: Attagene TRANS-FACTORIAL HepG2 Assay for human RAR-related Orphan Receptor beta (RORb) (AID 2283010; active = hit-call score of the fitted dose curve at least 0.9, where 1 is the maximum)
# Outline: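 HepG2, transient MRTU transfection (GAL4-UAS reporters, exogenous NR-Gal4 chimeras); 24 h compound exposure; total RNA → RT-PCR → 6-FAM primer extension → HpaI digest → CE fluorescence. Positive direction vs DMSO baseline.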
# Chain of Retinoic acid receptor alpha (Homo sapiens) (P10276 whole entry, looked up, the tested form may be a part): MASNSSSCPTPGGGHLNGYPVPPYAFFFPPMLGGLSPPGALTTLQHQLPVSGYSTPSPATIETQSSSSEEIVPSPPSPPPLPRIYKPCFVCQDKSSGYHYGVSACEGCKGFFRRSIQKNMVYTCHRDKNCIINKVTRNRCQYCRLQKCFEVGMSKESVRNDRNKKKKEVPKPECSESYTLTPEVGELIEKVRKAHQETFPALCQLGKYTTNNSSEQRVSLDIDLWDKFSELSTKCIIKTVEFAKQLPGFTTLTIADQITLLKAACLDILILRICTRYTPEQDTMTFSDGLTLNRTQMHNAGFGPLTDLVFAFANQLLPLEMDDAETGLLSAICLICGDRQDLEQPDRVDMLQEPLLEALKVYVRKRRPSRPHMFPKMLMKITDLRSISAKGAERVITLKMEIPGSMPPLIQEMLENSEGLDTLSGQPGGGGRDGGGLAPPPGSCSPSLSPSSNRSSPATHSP
# Chain of human Retinoic Acid Receptor gamma (RARg), RARG (gene 5916) (P13631 whole entry, looked up, the tested form may be a part): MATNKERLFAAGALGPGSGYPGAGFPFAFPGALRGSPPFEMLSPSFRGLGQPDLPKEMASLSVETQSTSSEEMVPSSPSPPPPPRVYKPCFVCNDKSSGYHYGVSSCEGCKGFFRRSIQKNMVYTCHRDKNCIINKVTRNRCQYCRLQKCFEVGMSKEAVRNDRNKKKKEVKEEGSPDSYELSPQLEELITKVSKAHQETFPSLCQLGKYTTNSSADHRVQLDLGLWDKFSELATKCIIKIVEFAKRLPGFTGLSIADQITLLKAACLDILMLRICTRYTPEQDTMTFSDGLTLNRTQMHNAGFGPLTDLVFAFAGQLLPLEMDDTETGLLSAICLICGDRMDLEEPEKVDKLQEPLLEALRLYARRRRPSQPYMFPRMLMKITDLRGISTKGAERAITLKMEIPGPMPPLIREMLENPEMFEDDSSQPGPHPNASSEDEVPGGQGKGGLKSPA
# Chain of Cellular tumor antigen p53 (Homo sapiens) (P04637 whole entry, looked up): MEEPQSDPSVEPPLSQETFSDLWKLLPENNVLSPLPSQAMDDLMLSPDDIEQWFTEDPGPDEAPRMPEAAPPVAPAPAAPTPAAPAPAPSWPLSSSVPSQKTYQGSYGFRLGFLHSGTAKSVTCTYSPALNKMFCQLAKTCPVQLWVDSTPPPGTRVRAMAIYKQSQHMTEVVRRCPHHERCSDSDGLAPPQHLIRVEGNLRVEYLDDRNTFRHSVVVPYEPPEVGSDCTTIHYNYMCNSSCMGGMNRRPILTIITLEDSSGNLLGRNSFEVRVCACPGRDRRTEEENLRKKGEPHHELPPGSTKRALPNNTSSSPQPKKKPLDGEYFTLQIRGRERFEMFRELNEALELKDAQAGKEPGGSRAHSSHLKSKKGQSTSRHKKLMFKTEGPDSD
# Chain of Peroxisome proliferator-activated receptor gamma (Homo sapiens) (P37231 whole entry, looked up, the tested form may be a part): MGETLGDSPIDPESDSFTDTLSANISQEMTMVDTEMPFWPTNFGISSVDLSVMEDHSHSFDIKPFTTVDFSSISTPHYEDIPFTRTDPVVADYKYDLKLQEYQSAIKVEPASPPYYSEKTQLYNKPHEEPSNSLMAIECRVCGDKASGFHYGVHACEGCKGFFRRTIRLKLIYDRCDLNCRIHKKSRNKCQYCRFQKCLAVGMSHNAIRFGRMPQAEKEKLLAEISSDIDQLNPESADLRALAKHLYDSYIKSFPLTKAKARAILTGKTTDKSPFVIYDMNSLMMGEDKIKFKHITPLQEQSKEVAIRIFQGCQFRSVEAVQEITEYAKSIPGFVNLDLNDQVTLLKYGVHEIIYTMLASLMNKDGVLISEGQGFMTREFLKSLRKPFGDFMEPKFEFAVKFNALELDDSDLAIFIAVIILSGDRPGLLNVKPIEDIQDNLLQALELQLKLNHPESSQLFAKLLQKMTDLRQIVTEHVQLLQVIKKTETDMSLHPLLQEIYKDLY
# Chain of Nuclear receptor subfamily 1 group I member 2 (Homo sapiens) (O75469 whole entry, looked up, the tested form may be a part): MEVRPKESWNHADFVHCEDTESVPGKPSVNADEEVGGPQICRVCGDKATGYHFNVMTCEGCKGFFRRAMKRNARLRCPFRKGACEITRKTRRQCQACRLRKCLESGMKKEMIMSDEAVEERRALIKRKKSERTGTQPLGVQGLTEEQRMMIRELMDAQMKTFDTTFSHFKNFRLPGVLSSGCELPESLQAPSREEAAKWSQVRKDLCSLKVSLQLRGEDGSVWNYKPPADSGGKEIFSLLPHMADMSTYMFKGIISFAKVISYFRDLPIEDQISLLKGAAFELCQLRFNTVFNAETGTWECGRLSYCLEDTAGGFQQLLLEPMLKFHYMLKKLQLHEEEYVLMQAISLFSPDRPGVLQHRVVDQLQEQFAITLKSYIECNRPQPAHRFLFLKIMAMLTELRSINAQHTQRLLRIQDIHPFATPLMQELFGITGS
# Chain of Myc proto-oncogene protein (Homo sapiens) (P01106 whole entry, looked up, the tested form may be a part): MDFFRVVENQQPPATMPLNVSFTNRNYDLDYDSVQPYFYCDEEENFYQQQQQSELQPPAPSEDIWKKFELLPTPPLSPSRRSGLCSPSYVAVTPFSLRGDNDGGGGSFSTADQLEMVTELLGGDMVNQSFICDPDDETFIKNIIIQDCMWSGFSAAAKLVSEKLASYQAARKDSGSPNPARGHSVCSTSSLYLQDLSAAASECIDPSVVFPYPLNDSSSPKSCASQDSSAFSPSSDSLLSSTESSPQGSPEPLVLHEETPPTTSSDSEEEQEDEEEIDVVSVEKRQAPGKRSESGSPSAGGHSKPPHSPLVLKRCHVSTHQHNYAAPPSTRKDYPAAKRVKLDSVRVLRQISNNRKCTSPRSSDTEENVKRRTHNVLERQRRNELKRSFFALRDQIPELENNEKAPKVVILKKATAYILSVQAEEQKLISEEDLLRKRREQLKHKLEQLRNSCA
# Chain of human Peroxisome Proliferator-activated Receptor alpha (PPARa), PPARA (gene 5465) (Q07869 whole entry, looked up, the tested form may be a part): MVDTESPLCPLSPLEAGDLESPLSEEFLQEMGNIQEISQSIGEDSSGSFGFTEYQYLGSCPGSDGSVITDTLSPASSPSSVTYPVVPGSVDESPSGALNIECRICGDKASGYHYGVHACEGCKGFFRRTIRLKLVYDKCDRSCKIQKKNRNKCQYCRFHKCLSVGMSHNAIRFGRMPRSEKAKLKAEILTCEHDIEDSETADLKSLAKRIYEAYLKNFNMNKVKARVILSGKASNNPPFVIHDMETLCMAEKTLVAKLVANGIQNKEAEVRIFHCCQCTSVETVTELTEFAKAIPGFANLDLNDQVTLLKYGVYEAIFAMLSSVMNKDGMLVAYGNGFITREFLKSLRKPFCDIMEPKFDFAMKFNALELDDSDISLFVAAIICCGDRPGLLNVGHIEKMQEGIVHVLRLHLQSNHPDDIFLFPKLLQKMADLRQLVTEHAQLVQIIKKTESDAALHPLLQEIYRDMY
# Chain of human Retinoic Acid Receptor beta (RARb), RARB (gene 5915) (P10826 whole entry, looked up, the tested form may be a part): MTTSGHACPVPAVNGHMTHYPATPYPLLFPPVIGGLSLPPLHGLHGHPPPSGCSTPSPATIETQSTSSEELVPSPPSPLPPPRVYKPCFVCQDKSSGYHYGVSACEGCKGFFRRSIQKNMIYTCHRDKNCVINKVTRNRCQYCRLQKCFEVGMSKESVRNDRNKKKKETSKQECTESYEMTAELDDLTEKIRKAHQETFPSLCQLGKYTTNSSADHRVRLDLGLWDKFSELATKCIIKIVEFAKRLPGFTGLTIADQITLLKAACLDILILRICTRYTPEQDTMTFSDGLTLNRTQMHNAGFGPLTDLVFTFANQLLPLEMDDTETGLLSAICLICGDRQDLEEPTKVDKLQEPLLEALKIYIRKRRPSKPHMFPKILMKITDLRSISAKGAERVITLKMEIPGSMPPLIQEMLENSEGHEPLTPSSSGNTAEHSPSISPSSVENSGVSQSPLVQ
# Chain of human Peroxisome Proliferator-activated Receptor delta (PPARd), PPARD (gene 5467) (Q03181 whole entry, looked up, the tested form may be a part): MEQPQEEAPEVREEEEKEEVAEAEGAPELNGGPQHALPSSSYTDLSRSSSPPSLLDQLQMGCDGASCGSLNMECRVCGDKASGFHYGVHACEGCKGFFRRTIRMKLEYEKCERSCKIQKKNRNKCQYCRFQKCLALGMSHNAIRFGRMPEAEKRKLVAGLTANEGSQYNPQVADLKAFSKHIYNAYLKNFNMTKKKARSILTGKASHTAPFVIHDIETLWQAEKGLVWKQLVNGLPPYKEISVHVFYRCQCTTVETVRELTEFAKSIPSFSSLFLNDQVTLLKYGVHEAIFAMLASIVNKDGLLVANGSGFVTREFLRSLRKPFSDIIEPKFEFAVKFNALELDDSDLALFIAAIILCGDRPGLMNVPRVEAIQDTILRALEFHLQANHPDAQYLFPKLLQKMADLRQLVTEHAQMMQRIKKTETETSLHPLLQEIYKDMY
# Chain of human RAR-related Orphan Receptor beta (RORb), RORB (gene 6096) (Q92753 whole entry, looked up, the tested form may be a part): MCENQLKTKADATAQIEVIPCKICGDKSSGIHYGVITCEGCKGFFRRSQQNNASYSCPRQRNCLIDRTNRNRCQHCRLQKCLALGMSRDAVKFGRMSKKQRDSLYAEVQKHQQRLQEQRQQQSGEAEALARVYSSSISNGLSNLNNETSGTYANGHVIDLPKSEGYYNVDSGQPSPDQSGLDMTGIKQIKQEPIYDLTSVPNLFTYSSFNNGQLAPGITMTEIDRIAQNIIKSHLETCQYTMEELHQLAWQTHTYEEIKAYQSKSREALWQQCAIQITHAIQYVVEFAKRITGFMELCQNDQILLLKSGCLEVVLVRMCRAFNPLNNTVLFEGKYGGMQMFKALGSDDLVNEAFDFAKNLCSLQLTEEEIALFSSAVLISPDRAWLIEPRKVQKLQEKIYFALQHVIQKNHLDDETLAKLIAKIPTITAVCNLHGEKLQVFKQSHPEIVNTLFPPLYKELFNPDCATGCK
smiles,measurement,setting,value
Cc1cc(CCC(=O)OCCOCCOCCOC(=O)CCc2cc(C)c(O)c(C(C)(C)C)c2)cc(C(C)(C)C)c1O,outcome,[1],inactive
same,outcome,[2],inactive
same,outcome,[3],inactive
same,AC50,[4],23.4 µM (active)
same,outcome,[5],inactive
same,outcome,[6],inactive
same,outcome,[7],inactive
same,outcome,[8],inactive
same,outcome,[9],inactive
same,outcome,[10],inactive
same,outcome,[11],inactive
same,outcome,[12],inactive
same,outcome,[13],inactive
same,outcome,[14],inactive
same,AC50,[15],24.2 µM (active)
same,AC50,[16],23.3 µM (active)
same,outcome,[17],inactive
CC(=O)C1(C)CC2=C(CCCC2(C)C)CC1C (stereo not drawn),AC50,[1],187 µM (active)
same,outcome,[2],inactive
same,AC50,[3],121 µM (active)
same,AC50,[4],93.6 µM (active)
same,AC50,[5],61.1 µM (active)
same,AC50,[6],144 µM (active)
same,AC50,[7],7.62 µM (active)
same,AC50,[8],11 µM (active)
same,AC50,[9],9.74 µM (active)
same,AC50,[11],12.8 µM (active)
same,AC50,[14],6.69 µM (active)
same,AC50,[15],100 µM (active)
same,AC50,[16],9.83 µM (active)
CC(CN=Cc1ccccc1O)N=Cc1ccccc1O (stereo not drawn),outcome,[1],inactive
same,outcome,[2],inactive
same,AC50,[3],63.6 µM (active)
same,AC50,[4],69.5 µM (active)
same,outcome,[5],inactive
same,outcome,[6],inactive
same,outcome,[7],inactive
same,outcome,[18],inactive
same,outcome,[8],inactive
same,outcome,[9],inactive
same,outcome,[10],inactive
same,outcome,[11],inactive
same,outcome,[12],inactive
same,AC50,[14],3.97 µM (active)
same,outcome,[14],inactive
same,AC50,[15],72.2 µM (active)
CCCCCCCCCCCC(=O)OC[C@@H](O)[C@H]1OC[C@H](O)[C@H]1O,outcome,[1],inactive
same,outcome,[2],inactive
same,outcome,[3],inactive
same,outcome,[4],inactive
same,outcome,[5],inactive
same,outcome,[6],inactive
same,outcome,[10],inactive
same,outcome,[19],inactive
same,outcome,[12],inactive
same,outcome,[13],inactive
same,outcome,[15],inactive
same,outcome,[17],inactive
COc1ccc(CCN2CCC(Nc3nc4ccccc4n3Cc3ccc(F)cc3)CC2)cc1,outcome,[1],inactive
same,outcome,[2],inactive
same,outcome,[3],inactive
same,AC50,[4],1.99 µM (active)
same,outcome,[5],inactive
same,outcome,[6],inactive
same,outcome,[7],inactive
same,outcome,[8],inactive
same,AC50,[9],5 µM (active)
same,outcome,[11],inactive
same,outcome,[12],inactive
same,outcome,[13],inactive
same,AC50,[14],6.51 µM (active)
same,outcome,[16],inactive
same,outcome,[17],inactive
same,outcome,[20],inactive
O=P(O)(O)O,outcome,[1],inactive
same,outcome,[2],inactive
same,outcome,[3],inactive
same,outcome,[4],inactive
same,outcome,[5],inactive
O=C1c2ccccc2C(=O)c2c(O)ccc(O)c21,outcome,[1],inactive
same,outcome,[2],inactive
same,AC50,[3],2.27 µM (active)
same,AC50,[4],4.07 µM (active)
same,outcome,[5],inactive
same,outcome,[6],inactive
same,AC50,[7],1.21 µM (active)
same,outcome,[8],inactive
same,AC50,[9],4.31 µM (active)
same,outcome,[10],inactive
same,outcome,[11],inactive
same,outcome,[12],inactive
same,outcome,[13],inactive
same,AC50,[14],2.95 µM (active)
same,AC50,[15],8.37 µM (active)
same,AC50,[16],8.69 µM (active)
same,outcome,[17],inactive
CCCCN(CCCC)C(=O)N(CCCC)CCCC,AC50,[1],60.3 µM (active)
same,AC50,[2],48.7 µM (active)
same,AC50,[3],52.8 µM (active)
same,AC50,[4],61.6 µM (active)
same,outcome,[5],inactive
same,AC50,[6],33.4 µM (active)
same,AC50,[7],6.23 µM (active)
same,AC50,[18],10.7 µM (active)
same,AC50,[8],8.82 µM (active)
same,AC50,[9],9.73 µM (active)
same,outcome,[10],inactive
same,outcome,[19],inactive
same,AC50,[11],10.7 µM (active)
same,AC50,[14],4.03 µM (active)
same,AC50,[15],15.9 µM (active)
same,AC50,[16],0.445 µM (active)
same,outcome,[17],inactive
